In PubChem BioAssay (NCI) one finds growth inhibition data, which are given here for 9 compounds.

Structures are written as SMILES. Compounds without any hit were thinned out: in the full panel of roughly 79,000, 15% have a hit. Unmarked numbers belong to inactive results. The source made the active and inactive calls. Cut-off read from the data, not from the text of the source: active = growth inhibition above about 70%; inactive = the rest.

Experiment [1] can be described thus: NCI Yeast Anticancer Drug Screen. Data for the rad50 strain (AID 155).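 Note: 0% = growth of vehicle-only cultures of the same strain.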 The conditions noted are these: S. cerevisiae rad50 strain growth inhibition, active compounds read high. A digest of the protocol:
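Vehicle-treated cultures provide the reference for the growth inhibition reported for compound-exposed, repair-deficient yeast.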

The nature of experiment [2]: NCI Yeast Anticancer Drug Screen. Data for the mec2-1 strain (AID 157). The conditions noted are these: S. cerevisiae mec2-1 strain, active compounds read high. In outline:
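Growth inhibition is read against vehicle-treated controls after compound exposure of the mec2-1 yeast strain, which is defective in DNA damage repair or cell cycle control.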

Experiment [3] is described as follows: NCI Yeast Anticancer Drug Screen. Data for the sgs1 mgt1 strain (AID 161).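 Note: 0% = growth of cultures given vehicle only.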 The conditions noted are these: S. cerevisiae sgs1 mgt1 strain, active compounds read high. In outline:
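Yeast cells carrying a defined DNA-repair defect were exposed to test compounds. Growth inhibition was measured relative to vehicle-treated controls.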

Experiment [4] is described as follows: NCI Yeast Anticancer Drug Screen. Data for the cln2 rad14 strain (AID 165).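 Note: 0% = growth equal to vehicle treated cultures.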 The conditions noted are these: S. cerevisiae cln2 rad14 strain, active compounds read high. In outline: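 Growth inhibition, relative to vehicle-treated controls, is the read-out. The test organism is a yeast strain with defined genetic alterations, cln2 rad14.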
A short description of experiment [5]: NCI Yeast Anticancer Drug Screen. Data for the bub3 strain (AID 167). The conditions noted are these: S. cerevisiae bub3 mutant strain, active compounds read high. In outline: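 Mutant yeast screening strain plus compound; vehicle-treated cultures serve as the 0% inhibition reference.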
A short description of experiment [6]: NCI Yeast Anticancer Drug Screen. Data for the mlh1 rad18 strain (AID 175). The conditions noted are these: S. cerevisiae mlh1 rad18 strain growth inhibition, active compounds read high. In outline: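 Cells of a genetically altered yeast strain, deficient in DNA damage repair, were treated with compound. Their growth was then compared with that of vehicle-treated cultures to give inhibition.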

[7] abbreviates: at 5.0 µM (retest, dose inferred, filed as 0.5).
[8] abbreviates: at 50.0 µM (retest, dose inferred, filed as 5.0).

As for `S=C(NCc1ccccc1)[S][Sb]([S]C(=S)NCc1ccccc1)[c]1ccccc1`, the growth inhibition in experiment [1] (setting [7]) is 1%; in experiment [1] (setting [8]), 95% (active); in experiment [1] (at 50.0 µM), 95.8% (active); in experiment [2] (setting [7]) it was 2%; in experiment [2] (setting [8]), 97% (active); in experiment [2] (at 50.0 µM) it was 88.4% (active). The growth inhibition was -138% in experiment [3] (setting [7]); 93% (active) in experiment [3] (setting [8]); 96% (active) in experiment [3] (at 50.0 µM); -6% in experiment [4] (setting [7]); 89% (active) in experiment [4] (setting [8]); 69.8% in experiment [4] (at 50.0 µM). The growth inhibition in experiment [5] (setting [7]) is -11%; in experiment [5] (setting [8]), 93% (active); in experiment [5] (at 50.0 µM), 84.5% (active); in experiment [6] (setting [7]), 6%; in experiment [6] (setting [8]), 87% (active); in experiment [6] (at 50.0 µM), 97.3% (active).

Consider `CCCCCCCCCCCCCCCCOC(=O)C[n+]1ccc(C(N)=O)cc1`, for which the growth inhibition is -2% in experiment [1] (setting [7]); 97% (active) in experiment [1] (setting [8]); 98% (active) in experiment [1] (at 50.0 µM); -8% in experiment [2] (setting [7]); 99% (active) in experiment [2] (setting [8]); 98.1% (active) in experiment [2] (at 50.0 µM). The growth inhibition is 21% in experiment [3] (setting [7]); 94% (active) in experiment [3] (setting [8]); 98.9% (active) in experiment [3] (at 50.0 µM); 0% in experiment [4] (setting [7]); 72% (active) in experiment [4] (setting [8]); 69.3% in experiment [4] (at 50.0 µM). For the same compound, the growth inhibition in experiment [5] (setting [7]) was -3%; in experiment [5] (setting [8]) it was 97% (active); in experiment [5] (at 50.0 µM) it was 93% (active); in experiment [6] (setting [7]), 32%; in experiment [6] (setting [8]), 96% (active); in experiment [6] (at 50.0 µM), 98.2% (active).

As to `Cc1cc(NC(=S)SCc2ccc(Cl)cc2)c([N+](=O)[O-])cc1C`, the growth inhibition in experiment [1] (setting [7]) is 65%; in experiment [1] (setting [8]), 95% (active); in experiment [1] (at 50.0 µM), 96% (active); in experiment [2] (setting [7]) it was 45%; in experiment [2] (setting [8]) it was 97% (active); in experiment [2] (at 50.0 µM) it was 98.2% (active). In addition, the growth inhibition is 90% (active) in experiment [3] (setting [7]); 96% (active) in experiment [3] (setting [8]); 97.3% (active) in experiment [3] (at 50.0 µM); 42% in experiment [4] (setting [7]); 92% (active) in experiment [4] (setting [8]); 94.3% (active) in experiment [4] (at 50.0 µM). Besides, the growth inhibition in experiment [5] (setting [7]) was 53%; in experiment [5] (setting [8]), 97% (active); in experiment [5] (at 50.0 µM), 96.2% (active); in experiment [6] (setting [7]) it was 98% (active); in experiment [6] (setting [8]), 96% (active); in experiment [6] (at 50.0 µM), 97.2% (active).

For the compound `CCOC(=O)C(C#N)c1cc(O)c(C(C#N)C(=O)OCC)cc1O` (configuration not stated), the growth inhibition in experiment [1] (setting [7]) is -2%; in experiment [1] (setting [8]) it was -2%; in experiment [1] (at 50.0 µM), -5.45%; in experiment [2] (setting [7]) it was -3%; in experiment [2] (setting [8]) it was -4%; in experiment [2] (at 50.0 µM) it was 6.85%. The growth inhibition in experiment [3] (setting [7]) was -4%; in experiment [3] (setting [8]), -6%; in experiment [3] (at 50.0 µM), -1.65%; in experiment [4] (setting [7]), 0%; in experiment [4] (setting [8]) it was -10%; in experiment [4] (at 50.0 µM) it was 55.5%. For the same compound, the growth inhibition in experiment [5] (setting [7]) was -1%; in experiment [5] (setting [8]), -5%; in experiment [5] (at 50.0 µM), 13.4%; in experiment [6] (setting [7]) it was -2%; in experiment [6] (setting [8]), -5%; in experiment [6] (at 50.0 µM) it was -6.9%.

Consider `COc1ccc(/C(=N/NC(N)=O)C(c2ccc(OC)cc2)C2C(=O)Oc3ccccc32)cc1` (configuration not stated), for which the growth inhibition in experiment [1] (setting [7]) is -7%; in experiment [1] (setting [8]), 88% (active); in experiment [1] (at 50.0 µM), 98.2% (active); in experiment [2] (setting [7]), -59%; in experiment [2] (setting [8]), 96% (active); in experiment [2] (at 50.0 µM) it was 99% (active). The growth inhibition is -4% in experiment [3] (setting [7]); 86% (active) in experiment [3] (setting [8]); 98.6% (active) in experiment [3] (at 50.0 µM); 0% in experiment [4] (setting [7]); 77% (active) in experiment [4] (setting [8]); 88.8% (active) in experiment [4] (at 50.0 µM). Besides, the growth inhibition in experiment [5] (setting [7]) is 0%; in experiment [5] (setting [8]) it was 83% (active); in experiment [5] (at 50.0 µM), 99.2% (active); in experiment [6] (setting [7]), -2%; in experiment [6] (setting [8]) it was 95% (active); in experiment [6] (at 50.0 µM), 98.4% (active).

For `CC(C)c1ccc(/C=C(\NC(=O)c2ccccc2)c2nc3ccccc3[nH]2)cc1`, the growth inhibition was -2% in experiment [1] (setting [7]); 60% in experiment [1] (setting [8]); 71.2% (active) in experiment [1] (at 50.0 µM); -27% in experiment [2] (setting [7]); 53% in experiment [2] (setting [8]); 86.1% (active) in experiment [2] (at 50.0 µM). Also, the growth inhibition in experiment [3] (setting [7]) was -2%; in experiment [3] (setting [8]), 67%; in experiment [3] (at 50.0 µM) it was 56.5%; in experiment [4] (setting [7]) it was -7%; in experiment [4] (setting [8]), 49%; in experiment [4] (at 50.0 µM), 80.4% (active). In addition, the growth inhibition was 6% in experiment [5] (setting [7]); 71% (active) in experiment [5] (setting [8]); 88% (active) in experiment [5] (at 50.0 µM); -3% in experiment [6] (setting [7]); 62% in experiment [6] (setting [8]); 93.3% (active) in experiment [6] (at 50.0 µM).

For the compound `CCCCCCCC[N+](C)(CCCCCCCC)CCCCCCCC`, the growth inhibition in experiment [1] (setting [7]) was 51%; in experiment [1] (setting [8]), 95% (active); in experiment [1] (at 50.0 µM) it was 90.5% (active); in experiment [2] (setting [7]) it was 47%; in experiment [2] (setting [8]), 91% (active); in experiment [2] (at 50.0 µM), 92.2% (active). Moreover, the growth inhibition in experiment [3] (setting [7]) was 98% (active); in experiment [3] (setting [8]), 97% (active); in experiment [3] (at 50.0 µM), 93% (active); in experiment [4] (setting [7]), 71% (active); in experiment [4] (setting [8]), 98% (active); in experiment [4] (at 50.0 µM), 91.7% (active). Also, the growth inhibition was 96% (active) in experiment [5] (setting [7]); 96% (active) in experiment [5] (setting [8]); 91.7% (active) in experiment [5] (at 50.0 µM); 41% in experiment [6] (setting [7]); 98% (active) in experiment [6] (setting [8]); 91.2% (active) in experiment [6] (at 50.0 µM).

In the case of `CC(=O)O[C@H]1CC[C@@]2(C)C(CC[C@]3(C)C2CC=C2[C@@H]4CC(C)(C)CC[C@]4(C(=O)NCCN(C)C)CCC23C)C1(C)C` (some centres not stated), the growth inhibition in experiment [1] (setting [7]) is -3%; in experiment [1] (setting [8]), 94% (active); in experiment [1] (at 50.0 µM) it was 77% (active); in experiment [2] (setting [7]), -2%; in experiment [2] (setting [8]), 98% (active); in experiment [2] (at 50.0 µM) it was 95.4% (active). Further, the growth inhibition in experiment [3] (setting [7]) was -2%; in experiment [3] (setting [8]) it was 98% (active); in experiment [3] (at 50.0 µM), 72.7% (active); in experiment [4] (setting [7]) it was -4%; in experiment [4] (setting [8]), 57%; in experiment [4] (at 50.0 µM), 5.3%. Also, the growth inhibition was -2% in experiment [5] (setting [7]); 87% (active) in experiment [5] (setting [8]); -21.4% in experiment [5] (at 50.0 µM); -2% in experiment [6] (setting [7]); 93% (active) in experiment [6] (setting [8]); 97.7% (active) in experiment [6] (at 50.0 µM).

In the case of `Cc1c(CCCl)c(N=[N+]=[N-])n2c(nc3ccccc32)c1C#N`, the growth inhibition in experiment [1] (setting [7]) is 31%; in experiment [1] (setting [8]), 46%; in experiment [1] (at 50.0 µM), 83.8% (active); in experiment [2] (setting [7]), 27%; in experiment [2] (setting [8]) it was 45%; in experiment [2] (at 50.0 µM), 71.2% (active). The growth inhibition in experiment [3] (setting [7]) is 23%; in experiment [3] (setting [8]), 51%; in experiment [3] (at 50.0 µM), 56.6%; in experiment [4] (setting [7]), 20%; in experiment [4] (setting [8]) it was 34%; in experiment [4] (at 50.0 µM) it was 63.4%. The growth inhibition in experiment [5] (setting [7]) is 23%; in experiment [5] (setting [8]), 57%; in experiment [5] (at 50.0 µM) it was 78.2% (active); in experiment [6] (setting [7]), 28%; in experiment [6] (setting [8]) it was 48%; in experiment [6] (at 50.0 µM) it was 56.5%.
